{"source": "paper PMC4336329", "about": "(PLoS ONE, 2015)", "note": "Among all 310,000 compounds or so, about 14,000 (4.5%) showed an effect of 50% or more. The effect is printed as a negative number. Many of the other results were omitted from the sample, so strong results are more common in it than they were.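 Further: peak tail current of the secondary pulse compared with the same well before compound.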", "data": [{"target": "human ether-à-go-go-related gene (hERG) potassium channel (human, UniProt Q12809)", "sequence (Q12809 whole entry, looked up)": "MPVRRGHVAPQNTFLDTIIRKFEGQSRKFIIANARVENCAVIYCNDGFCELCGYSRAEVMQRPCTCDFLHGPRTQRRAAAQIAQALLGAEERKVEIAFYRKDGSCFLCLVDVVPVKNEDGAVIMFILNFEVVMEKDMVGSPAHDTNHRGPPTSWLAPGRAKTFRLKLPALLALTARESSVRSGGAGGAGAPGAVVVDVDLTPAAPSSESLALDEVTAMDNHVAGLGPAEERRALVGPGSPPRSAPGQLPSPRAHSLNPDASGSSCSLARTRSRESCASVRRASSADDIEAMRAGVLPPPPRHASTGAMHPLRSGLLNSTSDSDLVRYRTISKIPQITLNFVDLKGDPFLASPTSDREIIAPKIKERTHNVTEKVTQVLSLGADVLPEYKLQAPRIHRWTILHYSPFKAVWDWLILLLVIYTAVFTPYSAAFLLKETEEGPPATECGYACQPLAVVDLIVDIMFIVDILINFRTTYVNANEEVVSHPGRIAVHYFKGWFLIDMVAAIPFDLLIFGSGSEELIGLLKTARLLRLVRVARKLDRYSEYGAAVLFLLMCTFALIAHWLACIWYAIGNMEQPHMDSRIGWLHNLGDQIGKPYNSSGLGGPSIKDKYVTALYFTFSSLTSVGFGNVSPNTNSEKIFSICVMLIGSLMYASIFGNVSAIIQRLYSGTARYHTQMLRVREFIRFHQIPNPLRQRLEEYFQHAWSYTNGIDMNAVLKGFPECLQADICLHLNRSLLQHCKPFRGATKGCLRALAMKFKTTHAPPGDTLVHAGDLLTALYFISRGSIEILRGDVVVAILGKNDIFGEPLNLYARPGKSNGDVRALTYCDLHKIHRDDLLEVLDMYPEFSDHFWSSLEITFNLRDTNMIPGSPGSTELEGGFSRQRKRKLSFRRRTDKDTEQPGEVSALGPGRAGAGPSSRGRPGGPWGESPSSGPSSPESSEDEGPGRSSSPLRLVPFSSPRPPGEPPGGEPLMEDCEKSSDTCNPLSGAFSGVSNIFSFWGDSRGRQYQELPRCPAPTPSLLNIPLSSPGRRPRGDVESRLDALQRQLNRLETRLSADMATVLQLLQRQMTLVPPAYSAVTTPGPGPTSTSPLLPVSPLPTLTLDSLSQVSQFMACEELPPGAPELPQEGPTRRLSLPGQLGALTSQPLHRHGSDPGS", "test": "primary screen, population patch clamp on CHO cells stably expressing hERG; higher = less effect of the substance", "units": {"hERG current change (%, negative = inhibition) at 10uM": "%"}, "values": [{"smiles": "CCOC(=O)c1cc(-c2ccccc2)nn1CC1CC(c2cccnc2)=NO1", "note": "(centres unmarked)", "hERG current change (%, negative = inhibition) at 10uM": 3.47}, {"smiles": "CCc1nc2ccc(C(=O)N3CCN(c4ccc([N+](=O)[O-])cc4)CC3)cc2nc1CC", "hERG current change (%, negative = inhibition) at 10uM": -72.1}, {"smiles": "COc1ccc(-c2cc(C(=O)Nc3cc(C)on3)no2)cc1", "hERG current change (%, negative = inhibition) at 10uM": 19.9}, {"smiles": "COc1ccccc1CN1CCCC(N2CCN(c3ccccc3OC)CC2)C1", "note": "(centres unmarked)", "hERG current change (%, negative = inhibition) at 10uM": -11.9}, {"smiles": "CCn1c(SC(C)C(=O)NCC2CCCO2)nc2scc(-c3ccccc3)c2c1=O", "note": "(centres unmarked)", "hERG current change (%, negative = inhibition) at 10uM": -28.7}, {"smiles": "CCCCn1c(=O)c(C(=O)c2ccccc2)nc2ccccc21", "hERG current change (%, negative = inhibition) at 10uM": -30.4}, {"smiles": "Cc1ccccc1CN(C)CCc1ccccn1.O=C(O)C(=O)O", "hERG current change (%, negative = inhibition) at 10uM": -7.25}, {"smiles": "O=C(c1noc2c1CCCC2)N1CCC(CO)(Cc2ccccc2Cl)CC1", "hERG current change (%, negative = inhibition) at 10uM": -22.9}, {"smiles": "C[C@]12CCC(=O)C=C1CCC1C2CC[C@@]2(C)C1CC[C@@]2(O)CC#N", "note": "(some centres unmarked)", "hERG current change (%, negative = inhibition) at 10uM": -59.8}, {"smiles": "CN(C)S(=O)(=O)c1ccc(N=Cc2c(C(F)(F)F)[nH][nH]c2=O)cc1", "hERG current change (%, negative = inhibition) at 10uM": 23}, {"smiles": "C=C1C[C@@]23CCC4[C@@](C)(CCC[C@@]4(C)C(=O)OC)C2CC[C@]1(OC(C)=O)C3", "note": "(some centres unmarked)", "hERG current change (%, negative = inhibition) at 10uM": 10.8}, {"smiles": "CC1CCCN(CCCNC(=O)C2CC(=O)N(c3ccc(F)c(Cl)c3)C2)C1", "note": "(centres unmarked)", "hERG current change (%, negative = inhibition) at 10uM": -37.9}, {"smiles": "CCOC(=O)c1[nH]c2ccc(OC)cc2c1NC(=O)CCN1CCN(Cc2ccccc2)CC1", "hERG current change (%, negative = inhibition) at 10uM": -57.1}, {"smiles": "COc1ccc(CNC(=O)COC(=O)c2[nH]c(C)c(C(C)=O)c2C)cc1OC", "hERG current change (%, negative = inhibition) at 10uM": 1.28}, {"smiles": "CCOC(=O)CCNC(=O)N1CCCC(C(=O)c2cccc(OC(C)C)c2)C1", "note": "(centres unmarked)", "hERG current change (%, negative = inhibition) at 10uM": -10.3}, {"smiles": "CC1=C(C(=O)NCCN2CCN(C)CC2)C2(CCC(C)CC2)OC1=O", "note": "(centres unmarked)", "hERG current change (%, negative = inhibition) at 10uM": 6.17}, {"smiles": "Cc1ccc(NC(=O)c2cccc(S(=O)(=O)N3CCCC3)c2)nc1", "hERG current change (%, negative = inhibition) at 10uM": -7.18}, {"smiles": "O=[N+]([O-])c1cc2c(cc1Br)CCN2", "hERG current change (%, negative = inhibition) at 10uM": 11.2}, {"smiles": "O=C(c1ccc2c(=O)n(C3CCCC3)c(=S)[nH]c2c1)N1CCN(C2CCCCC2)CC1", "hERG current change (%, negative = inhibition) at 10uM": 6.5}, {"smiles": "O=C(COC(=O)c1cc(S(=O)(=O)N2CCOCC2)ccc1F)Nc1ccc(Cl)cn1", "hERG current change (%, negative = inhibition) at 10uM": -37.4}, {"smiles": "COc1ccc(C(=O)C(C)N(C(=O)c2ccc(Cl)cc2Cl)N2C(=O)C3C4C=CC(C4)C3C2=O)cc1", "note": "(centres unmarked)", "hERG current change (%, negative = inhibition) at 10uM": 0.401}, {"smiles": "COc1cccc(-c2ccc(NC(=O)C3CCCN(Cc4cc(C)[nH]n4)C3)cc2)c1", "note": "(centres unmarked)", "hERG current change (%, negative = inhibition) at 10uM": -36.5}, {"smiles": "CCN(CC(=O)NC(=O)NCc1ccccc1)Cc1ccccc1", "hERG current change (%, negative = inhibition) at 10uM": -20.6}, {"smiles": "Cn1c(=O)c2c(ncn2CC(=O)OCC(=O)NC2CCCc3ccccc32)n(C)c1=O", "note": "(centres unmarked)", "hERG current change (%, negative = inhibition) at 10uM": 2.36}, {"smiles": "FC(F)(F)c1ccccc1NC(=S)NN=C1CCCCCC1", "hERG current change (%, negative = inhibition) at 10uM": 23.5}, {"smiles": "Cn1cnc2cc(NCc3ccccc3O)ccc21", "hERG current change (%, negative = inhibition) at 10uM": 6.3}, {"smiles": "CCn1cc(C(=O)N2CCN(C(=O)c3ccco3)CC2)c2cc(OC)c(OC)cc2c1=O", "hERG current change (%, negative = inhibition) at 10uM": 7.72}, {"smiles": "Cc1c(CN2CCCC(C(=O)c3cccc(Cl)c3)C2)c(=O)n(-c2ccccc2)n1C", "note": "(centres unmarked)", "hERG current change (%, negative = inhibition) at 10uM": -24}, {"smiles": "COc1cccc(-n2nc(C(=O)N3CCN(Cc4ccccc4)CC3)c3ccccc3c2=O)c1", "hERG current change (%, negative = inhibition) at 10uM": -50.3}, {"smiles": "c1ccc2c(CN3CCCCC3)c[nH]c2c1", "hERG current change (%, negative = inhibition) at 10uM": -38}, {"smiles": "CC(NC(=O)CCC(=O)NCc1ccc(F)cc1)c1ccccc1", "note": "(centres unmarked)", "hERG current change (%, negative = inhibition) at 10uM": 13.3}, {"smiles": "Cl.c1ccc(CCN=C2CCCc3c2[nH]c2ccccc32)cc1", "hERG current change (%, negative = inhibition) at 10uM": -73.2}, {"smiles": "CC(C)(C)C(=O)Nc1ccccc1C(=O)Nc1ccccn1", "hERG current change (%, negative = inhibition) at 10uM": 3.65}, {"smiles": "CC1(C)CNc2cc([N+](=O)[O-])ccc2S1", "hERG current change (%, negative = inhibition) at 10uM": 6.88}, {"smiles": "O=C(c1cc(-c2ccc(Cl)cc2)on1)N1CCOCC1", "hERG current change (%, negative = inhibition) at 10uM": -0.136}, {"smiles": "COc1ccc(S(=O)(=O)Nc2cc(C(=O)NCCCN3CCOCC3)ccc2N2CCOCC2)cc1", "hERG current change (%, negative = inhibition) at 10uM": 25}, {"smiles": "CC1CCCCN1C(=O)c1cc2nc(-c3ccccc3)cc(-c3ccccc3)n2n1", "note": "(centres unmarked)", "hERG current change (%, negative = inhibition) at 10uM": -14.5}, {"smiles": "COCc1cc(OC(=O)N(C)C)nc2c1c(C)nn2C", "hERG current change (%, negative = inhibition) at 10uM": -9.48}, {"smiles": "Cc1ccc(NC(=O)[C@@H]2CCCN2C(=O)c2cccs2)cc1S(=O)(=O)N1CCCCC1", "hERG current change (%, negative = inhibition) at 10uM": -63.9}, {"smiles": "Cc1ccc2nc(Nc3ncc4c(n3)CC(C)(C)CC4=O)nc(C)c2c1", "hERG current change (%, negative = inhibition) at 10uM": 15.3}, {"smiles": "OCCN(CCCn1c(-c2ccncc2)nc2ccccc21)c1nc(CN2CCCCC2)cs1", "hERG current change (%, negative = inhibition) at 10uM": 23.4}, {"smiles": "COc1cc([N+](=O)[O-])cc(/C=N/NC(=O)Cn2cncn2)c1O", "hERG current change (%, negative = inhibition) at 10uM": 5.88}, {"smiles": "C=CCn1c(SCC(=O)Nc2cccc3ccccc23)nnc1-c1cnccn1", "hERG current change (%, negative = inhibition) at 10uM": -39.9}, {"smiles": "CC(C)OCCCNC(=O)c1cc(-c2cccnc2)nc2ccccc12", "hERG current change (%, negative = inhibition) at 10uM": -21.4}]}]}
